Rows were chosen to be rich in hits. Some 7.5% of all compounds tested hit in one or more screens of this group.
Rab9 promoter act: activators of Rab9 promoter | Huh7 Rab9 promoter-luciferase reporter, luminescence, 24 h | Potency, µM (top dose mostly 9.22 µM), for inactives: at the highest dose activation, negative = inhibition, usual class: activators | hit rate 2.8% among 320,000; further: % of control where 0% means no effect; nearly all actives have a fitted effect of over 60% in size
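Rab9 promoter-driven luciferase in stably transfected Huh7 cells; 1500 cells/well rested 2 h, exposed to compound in DMSO for 24 h at 37 °C, 5% CO2. Luminescence read 10 min after adding luciferase reagent at ambient temperature.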
SMN2 splice enh: enhancers of SMN2 splice variant expression. HEK293 SMN2-luciferase splicing reporter, luminescence, 30-36 h. Potency, µM (titrated, usually from 46.1 µM), for inactives: at the top dose activity change, positive = activation, usual class: activators. hit rate 2.8% among 210,000; further: % of control where 0% means no effect; nearly all actives have a fitted effect of over 55% in size
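HEK293 cells carry an SMN2 […]–luciferase reporter in which exon 7 inclusion puts luciferase in frame. Cells were plated 10-12 h before compound addition, then incubated 30-36 h at 37C. ONE-Glo luminescence was read; sodium butyrate at 4.5 mM final served as control.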
NPC1 prom act: activates the NPC1 promoter. Huh7 NPC1 promoter luciferase reporter, 24 h. Potency, µM (doses to about 9.22 µM), for the others: at the highest dose activation, most hits filed as activators. hit rate 2.4% among 320,000; further: % of control where 0% means no effect; nearly all actives have a fitted effect of over 60% in size
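Huh7 cells stably carrying NPC1 promoter–luciferase, plated in Opti-MEM with 10% FBS for 2 h, were exposed to compound in DMSO for 24 h at 37 °C; luciferase reagent was added for 10 min and luminescence read.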
ELG1 genotoxic: inducers of genotoxicity in HEK293T ELG1-luciferase cells | hit rate 1.3% among 330,000 | HEK293T ELG1-luciferase reporter, luminescence, 16 h | Potency, µM (highest dose often 46 µM), inactives show at the highest dose activity change, positive = activation, actives largely listed as activators; further: % of control where 0% means no effect; nearly all actives have a fitted effect of over 60% in size
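Reporter readout depends on ELG1 protein level, which increases with genetic stress. After 16 hr compound exposure at 37 °C, luciferase activity was quantified using ONE-Glo.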
FLuc counter: counter-screen for miR-21 project: firefly luciferase inhibitors or activators | P08659 | purified FLuc, Km substrates, luminescence inhibition | Potency, µM (doses to about 57.5 µM), without a hit: at the highest dose activity change, negative = inhibition, actives largely listed as inhibitors | hit rate 6.9% among 360,000;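 further: plate controls were vehicle for no effect and reference inhibitor for full effect; nearly all actives have a fitted effect of over 55% in size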
Target sequence (P08659 whole entry, looked up): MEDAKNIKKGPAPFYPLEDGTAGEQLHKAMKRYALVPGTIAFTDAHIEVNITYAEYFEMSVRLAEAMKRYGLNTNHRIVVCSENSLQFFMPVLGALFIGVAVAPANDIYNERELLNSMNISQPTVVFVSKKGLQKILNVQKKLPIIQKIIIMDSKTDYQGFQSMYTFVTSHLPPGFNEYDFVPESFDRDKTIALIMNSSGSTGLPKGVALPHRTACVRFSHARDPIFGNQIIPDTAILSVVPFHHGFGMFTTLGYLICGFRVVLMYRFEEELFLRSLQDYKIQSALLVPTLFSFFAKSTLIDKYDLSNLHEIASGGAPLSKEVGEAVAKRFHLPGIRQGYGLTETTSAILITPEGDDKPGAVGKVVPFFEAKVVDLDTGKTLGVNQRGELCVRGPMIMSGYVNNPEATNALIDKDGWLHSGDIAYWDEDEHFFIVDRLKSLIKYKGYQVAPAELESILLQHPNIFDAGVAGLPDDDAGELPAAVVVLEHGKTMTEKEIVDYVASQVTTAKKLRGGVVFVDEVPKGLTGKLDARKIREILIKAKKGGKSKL
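Purified P. pyralis luciferase (10nM final) with 10uM D-luciferin and 10uM ATP (Km levels) in 50mM Tris acetate pH 7.5, 10mM Mg acetate, 0.01% Tween-20, 0.05% BSA; qHTS 6-point titration, ~60 µM downward; luminescence read.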
* marks the source's active call; other numbers are inactive results; [ ] = another dose, or the depositor's remark. The call rests on the fitted dose curve; in most records, active means well fitted curve in the direction sought with a large enough effect; inconclusive means small, poorly fitted or top-dose-only effect, or another doubt; inactive means no such curve, though single readings can be large; an effect the other way counts as inactive or inconclusive. Potency means the concentration at half of the fitted maximal effect.

What do the screens show for `COCCNC(=S)NNC(=O)c1cc(C2CC2)nc2ccccc12`?
Rab9 promoter act: -8%; NPC1 prom act: -7%; ELG1 genotoxic: 1%; FLuc counter: 12µM*

How did N#Cc1ccccc1NC(=O)CN1C(=O)NC(Cc2c[nH]c3ccccc23)C1=O (configuration not stated) do in these assays?
Rab9 promoter act: 0%; NPC1 prom act: 1%; ELG1 genotoxic: 1%; FLuc counter: 9.5µM*

How did COc1ccccc1NC(=O)Nc1ccc(F)c(F)c1 do in these assays?
Rab9 promoter act: 18%; SMN2 splice enh: 28%; NPC1 prom act: 12%; ELG1 genotoxic: 1%; FLuc counter: 17µM*

What do the screens show for `CCOc1ccc(C(=O)c2cccs2)cc1`?
Rab9 promoter act: inconclusive; SMN2 splice enh: 12%; NPC1 prom act: inconclusive; ELG1 genotoxic: inconclusive; FLuc counter: 17µM*

Results for O=C(CCOc1ccccc1)Nc1ccccc1[N+](=O)[O-] ?
Rab9 promoter act: 15%; SMN2 splice enh: 19%; NPC1 prom act: 12%; ELG1 genotoxic: 13%; FLuc counter: -11%

How did O=C(NCc1ccccc1CN1CCCC1)C1CCN(C(=O)c2ccc(F)cc2)CC1 do in these assays?
Rab9 promoter act: -1%; NPC1 prom act: -1%; ELG1 genotoxic: 2%

Results for O=C(c1cccc(F)c1)N1CCC[C@@]2(CCN(C(c3ccccc3)c3ccccc3)C2)C1 ?
SMN2 splice enh: -72%

What do the screens show for `CCOC(=O)c1cnc2c(-c3ccc(Cl)cc3)cnn2c1C`?
Rab9 promoter act: 0.89µM*; SMN2 splice enh: 11µM*; NPC1 prom act: 1.8µM*; ELG1 genotoxic: 2.6µM*; FLuc counter: 0.6µM*

Results for Cc1ccc2c(c1)N(Cc1cccc(C#N)c1)C=NS2(=O)=O ?
Rab9 promoter act: -2%; NPC1 prom act: -3%; ELG1 genotoxic: -1%; FLuc counter: 2%

How did COc1ccccc1OCCSc1nc(N)cc(N)n1 do in these assays?
Rab9 promoter act: 7%; SMN2 splice enh: inconclusive; NPC1 prom act: 5%; ELG1 genotoxic: 18%; FLuc counter: inconclusive

How did Cc1nc(/N=C(\N)NC(=O)c2ccccc2)nc2ccccc12 do in these assays?
Rab9 promoter act: inconclusive; SMN2 splice enh: 18µM*; NPC1 prom act: 23%; ELG1 genotoxic: 5%; FLuc counter: inconclusive

What do the screens show for `C=CCn1c(O)c(N=O)c2ccccc21`?
Rab9 promoter act: 0%; NPC1 prom act: 0%; ELG1 genotoxic: 2%; FLuc counter: -3%

Results for COC(=O)CC1C(=O)NCCN1C(=O)CSc1nc2ccccc2o1 (configuration not stated) ?
Rab9 promoter act: -7%; SMN2 splice enh: 0%; NPC1 prom act: -5%; ELG1 genotoxic: -3%; FLuc counter: 4%

How did CSCC(=O)NC1CCCc2c1cnn2-c1ccc(C)c(C)c1 (configuration not stated) do in these assays?
Rab9 promoter act: 14%; NPC1 prom act: 14%; ELG1 genotoxic: 7%; FLuc counter: -20%

How did Cc1ccc(OCCOCCOc2cccc3cccnc23)c(Br)c1 do in these assays?
Rab9 promoter act: -3%; SMN2 splice enh: -14%; NPC1 prom act: 0%; ELG1 genotoxic: -3%; FLuc counter: inconclusive

What do the screens show for `CCc1ccc(C(=O)NNC(=S)Nc2ccc(S(N)(=O)=O)cc2)s1`?
Rab9 promoter act: -1%; NPC1 prom act: -2%; ELG1 genotoxic: 4%; FLuc counter: 17µM*

How did Cc1cccc(OCCSc2nnc(-c3cccs3)o2)c1 do in these assays?
FLuc counter: -17%

How did CCC(CC)NC(=O)CN1CCN(S(=O)(=O)c2ccc(Br)s2)CC1 do in these assays?
Rab9 promoter act: 2%; NPC1 prom act: 0%; ELG1 genotoxic: -2%; FLuc counter: 1%

Results for COC(=O)/C=C1\C(=O)N(c2nc3ccc(OC)cc3s2)C(=S)N1c1ccc(F)cc1 ?
Rab9 promoter act: 2%; SMN2 splice enh: 16%; NPC1 prom act: 2%; ELG1 genotoxic: 1%; FLuc counter: 1%

What do the screens show for `O=C1N/C(=N/Nc2ccccc2)S/C1=C\c1ccccc1`?
Rab9 promoter act: 10%; SMN2 splice enh: inconclusive; NPC1 prom act: 10%; ELG1 genotoxic: 10%; FLuc counter: 13µM*

Results for COC(=O)[C@@H]1[C@@H]2C[C@H]3c4[nH]c5ccccc5c4CCN3C[C@@H]2CC[C@@H]1O ?
SMN2 splice enh: -8%[9.22 µM]

How did COc1ccc(NS(=O)(=O)c2cc(Br)cc3c2N(C(=O)C2CC2)CC3)cc1OC do in these assays?
FLuc counter: -8%

What do the screens show for `CSCCC(NC(=O)c1ccco1)C(=O)NCc1ccc2c(c1)OCO2` (configuration not stated)?
Rab9 promoter act: 0%; NPC1 prom act: -2%; ELG1 genotoxic: -1%; FLuc counter: 6%

How did COc1ccc(-c2cc(C(=O)Nc3c(C)n(C)n(-c4ccccc4)c3=O)c3ccccc3n2)cc1 do in these assays?
Rab9 promoter act: -1%; NPC1 prom act: -9%; ELG1 genotoxic: -21%; FLuc counter: 15µM*

What do the screens show for `COc1ccc(N2CC(C(=O)N(C)CC(=O)Nc3ccc(Cl)c(C(F)(F)F)c3)CC2=O)c(OC)c1` (configuration not stated)?
Rab9 promoter act: -6%; NPC1 prom act: 1%; ELG1 genotoxic: -4%; FLuc counter: 6%

What do the screens show for `CSc1nnc2c(n1)OC(C1CC=C(C)CC1)Nc1ccccc1-2` (configuration not stated)?
Rab9 promoter act: -3%; SMN2 splice enh: -10%; NPC1 prom act: -4%; ELG1 genotoxic: -4%; FLuc counter: -1%

Results for COc1ccc(S(=O)(=O)N(C)C[C@H]2Oc3c(NC(=O)NC(C)C)cccc3C(=O)N([C@H](C)CO)C[C@@H]2C)cc1 ?
ELG1 genotoxic: 1%

How did COc1ccc(Nc2nc(N)nc(CSc3nnc(C)s3)n2)cc1 do in these assays?
Rab9 promoter act: inconclusive; SMN2 splice enh: 22µM*; NPC1 prom act: 26%; ELG1 genotoxic: inconclusive; FLuc counter: 27µM*

Results for O=C(NC(=O)c1ccccc1)NC1(C(F)(F)F)OCCO1 ?
Rab9 promoter act: 4µM*; SMN2 splice enh: 16µM*; NPC1 prom act: 2.5µM*; ELG1 genotoxic: inconclusive; FLuc counter: 11µM*

Results for CC(C)c1cc(-c2nc(-c3cccc(Cl)c3)no2)n[nH]1 ?
FLuc counter: 6.7µM*

What do the screens show for `CCOC(=O)c1c(C)[nH]c(CCC(=O)Nc2ccccc2C(=O)OC)c1C`?
FLuc counter: 1%

How did CCOC(=O)c1c(C)nc2sc3c(=O)[nH]cnc3c2c1-c1ccc(OC)cc1 do in these assays?
Rab9 promoter act: -5%; SMN2 splice enh: 20%; NPC1 prom act: -4%; ELG1 genotoxic: 2%; FLuc counter: 0%

How did S=C(Nc1ccc(N2CCOCC2)cc1)Nc1ccc2nc(-c3ccco3)c(-c3ccco3)nc2c1 do in these assays?
Rab9 promoter act: 4%; SMN2 splice enh: -12%; NPC1 prom act: 1%; ELG1 genotoxic: -2%; FLuc counter: 15µM*

Results for O=C(CN1CCCCC1)Nc1nc(-c2ccccc2)cs1 ?
Rab9 promoter act: 22%; NPC1 prom act: inconclusive; ELG1 genotoxic: inconclusive; FLuc counter: 21µM*

How did O=C(NNC(=O)c1cc2ccccc2o1)c1ccncc1 do in these assays?
ELG1 genotoxic: 4%
